What all share (test): protein-binding microarray (PBM); PBM: ~300 nM protein, 6 mM HEPES pH 7.8, 80 mM KCl, 0.5 mM EDTA, 0.5 mM EGTA, 6% glycerol, 35 ng/ul poly-dIdC, 1% milk, 1 h, room temperature; Ap Aiptasia and Nv Nematostella (sea anemones) / Co Capsaspora / Aq Amphimedon (sponge) / Dm Drosophila / Hu human; RHD is the Rel homology domain; high values mean tight binding
Common to all, as to conditions: dsDNA, one strand shown

Assay [1] has as its target T1, GST-Ap-NF-kB RHD (Exaiptasia pallida (Aiptasia), UniProt A0A913YAJ5 2-422).
T1 sequence: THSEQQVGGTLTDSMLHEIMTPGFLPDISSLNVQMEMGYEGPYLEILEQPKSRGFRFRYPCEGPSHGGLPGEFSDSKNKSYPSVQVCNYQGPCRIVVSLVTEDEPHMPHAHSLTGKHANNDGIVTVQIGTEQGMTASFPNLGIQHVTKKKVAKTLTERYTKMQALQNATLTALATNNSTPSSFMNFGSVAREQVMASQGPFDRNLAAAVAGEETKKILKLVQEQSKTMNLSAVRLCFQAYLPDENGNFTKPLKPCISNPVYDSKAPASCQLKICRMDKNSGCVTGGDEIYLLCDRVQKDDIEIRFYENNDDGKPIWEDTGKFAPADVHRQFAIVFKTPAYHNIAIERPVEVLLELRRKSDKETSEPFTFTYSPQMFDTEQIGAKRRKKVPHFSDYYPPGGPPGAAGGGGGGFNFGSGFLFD

Assay [2] addresses T2, GST-Nv-NF-kB (Cys allele) (Nematostella vectensis, UniProt E5G601 2-411).
T2 sequence: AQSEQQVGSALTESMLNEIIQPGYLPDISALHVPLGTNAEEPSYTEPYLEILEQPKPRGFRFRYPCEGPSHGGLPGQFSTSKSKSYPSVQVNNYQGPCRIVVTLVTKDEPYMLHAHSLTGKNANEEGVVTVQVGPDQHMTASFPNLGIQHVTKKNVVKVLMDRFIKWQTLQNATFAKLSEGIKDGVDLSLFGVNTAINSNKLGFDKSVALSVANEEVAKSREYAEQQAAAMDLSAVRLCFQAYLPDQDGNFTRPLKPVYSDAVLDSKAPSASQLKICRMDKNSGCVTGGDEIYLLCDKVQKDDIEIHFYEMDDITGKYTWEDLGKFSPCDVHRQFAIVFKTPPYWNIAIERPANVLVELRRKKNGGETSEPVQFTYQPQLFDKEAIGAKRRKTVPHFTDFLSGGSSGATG

Assay [3] has as its target T3, GST-Nv-NF-kB (Ser allele) (Nematostella vectensis, UniProt A7UNT2 2-411).
T3 sequence: T2 sequence with Q21R, C66S, S207N, E215Q, V217A, E225K, A268E, D399E

In assay [4] the target is T4, GST-Co-NF-kB (Capsaspora owczarzaki, UniProt F1ARL5 200-546).
T4 sequence: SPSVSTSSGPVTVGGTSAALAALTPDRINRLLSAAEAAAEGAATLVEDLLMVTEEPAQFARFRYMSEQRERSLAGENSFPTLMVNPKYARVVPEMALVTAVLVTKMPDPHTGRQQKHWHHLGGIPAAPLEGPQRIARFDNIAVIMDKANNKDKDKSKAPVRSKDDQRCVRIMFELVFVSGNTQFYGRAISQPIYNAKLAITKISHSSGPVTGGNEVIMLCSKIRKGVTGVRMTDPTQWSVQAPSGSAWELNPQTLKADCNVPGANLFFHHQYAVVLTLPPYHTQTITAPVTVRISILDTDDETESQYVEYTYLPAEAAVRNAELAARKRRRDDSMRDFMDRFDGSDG

In assay [5] the target is T5, GST-Dm-Relish (Drosophila melanogaster, UniProt Q94527 99-473).
T5 sequence: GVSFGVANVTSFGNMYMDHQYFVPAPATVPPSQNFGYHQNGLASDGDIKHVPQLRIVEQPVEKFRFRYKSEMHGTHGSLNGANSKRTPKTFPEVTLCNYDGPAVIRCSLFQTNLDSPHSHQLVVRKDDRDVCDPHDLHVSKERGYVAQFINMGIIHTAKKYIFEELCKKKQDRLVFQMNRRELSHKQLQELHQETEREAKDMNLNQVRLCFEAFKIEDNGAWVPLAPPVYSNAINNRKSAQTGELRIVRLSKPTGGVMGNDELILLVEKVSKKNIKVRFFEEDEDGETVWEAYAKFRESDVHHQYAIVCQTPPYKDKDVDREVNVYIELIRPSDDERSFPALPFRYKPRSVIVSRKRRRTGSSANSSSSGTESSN

The target of assay [6] is T6, GST-Aq-NF-kB (Amphimedon queenslandica, UniProt A9Y5G7 2-389).
T6 sequence: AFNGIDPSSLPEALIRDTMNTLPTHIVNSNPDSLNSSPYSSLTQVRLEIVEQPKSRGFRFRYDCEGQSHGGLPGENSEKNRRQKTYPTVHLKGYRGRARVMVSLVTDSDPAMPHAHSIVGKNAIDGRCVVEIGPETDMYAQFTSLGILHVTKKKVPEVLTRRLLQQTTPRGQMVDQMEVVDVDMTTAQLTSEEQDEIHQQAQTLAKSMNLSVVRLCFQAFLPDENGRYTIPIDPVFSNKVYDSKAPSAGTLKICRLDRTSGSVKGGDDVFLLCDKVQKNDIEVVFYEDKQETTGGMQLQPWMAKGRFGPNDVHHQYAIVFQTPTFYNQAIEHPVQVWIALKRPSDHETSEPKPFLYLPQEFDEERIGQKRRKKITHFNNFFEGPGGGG

For assay [7], the target named is GST-Hu-p50 (Homo sapiens, UniProt P19838 7-356).
Chain of GST-Hu-p50 (P19838 7-356): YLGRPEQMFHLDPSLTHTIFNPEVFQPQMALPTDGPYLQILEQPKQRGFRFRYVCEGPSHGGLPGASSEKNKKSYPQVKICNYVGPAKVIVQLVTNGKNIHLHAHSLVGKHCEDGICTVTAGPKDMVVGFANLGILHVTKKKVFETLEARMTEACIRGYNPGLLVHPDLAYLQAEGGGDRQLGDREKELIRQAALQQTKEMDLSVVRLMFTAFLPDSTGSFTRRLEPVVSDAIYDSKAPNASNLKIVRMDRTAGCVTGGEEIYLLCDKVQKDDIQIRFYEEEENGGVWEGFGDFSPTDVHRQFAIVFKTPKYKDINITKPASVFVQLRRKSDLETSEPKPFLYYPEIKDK

For 12 sequences, binding signal results are on record in publication PMC5700166.

Substitutions are numbered along the chain they refer to.

For “CCGATTAACATCAGGAAACCCCATGATGTTAATCGGGTCTTGATTCGCTTGACGCTGCTG”, the binding signal in assay [1] is 5.38 z-score; in assay [2], 4.14 z-score; in assay [3] it was 2.64 z-score; in assay [4] it was 1.76 z-score; in assay [5], 8.23 z-score; in assay [6], 4.84 z-score. The binding signal in assay [7] was found to be 4.69 z-score.
On to “CCGATTAACATCAGGGAAAACCCTGATGTTAATCGGGTCTTGATTCGCTTGACGCTGCTG”, for which the binding signal in assay [1] was 7.33 z-score; in assay [2], 9.72 z-score; in assay [3] it was 7.71 z-score; in assay [4] it was 3.49 z-score; in assay [5], 9.01 z-score; in assay [6] it was 10.2 z-score. In assay [7], this sequence registered a binding signal of 5.66 z-score.
Regarding “CCGATTAACATCACGGGGAAACCTGATGTTAATCGGGTCTTGATTCGCTTGACGCTGCTG”, the binding signal in assay [1] stood at 7.51 z-score; in assay [2], 7.32 z-score; in assay [3], 9.2 z-score; in assay [4], 8.87 z-score; in assay [5] it was 7.04 z-score; in assay [6] it was 6.23 z-score. The same sequence yielded a binding signal in assay [7] of 5.72 z-score.
Turning to “CCGATTAACATCAGGGGGTTTCATGATGTTAATCGGGTCTTGATTCGCTTGACGCTGCTG”, the binding signal was 8.25 z-score in assay [1]; 7.15 z-score in assay [2]; 7.35 z-score in assay [3]; 2.56 z-score in assay [4]; 8.76 z-score in assay [5]; 6.59 z-score in assay [6]. This sequence also gave a binding signal in assay [7] of 6.6 z-score.
As for “CCGATTAACATCAGGGTAAACCCTGATGTTAATCGGGTCTTGATTCGCTTGACGCTGCTG”, the binding signal amounted to 3.1 z-score in assay [1]; 4.05 z-score in assay [2]; 2.62 z-score in assay [3]; 2.45 z-score in assay [4]; 5.92 z-score in assay [5]; 6.52 z-score in assay [6]. Moreover, the binding signal in assay [7] was determined as 2.7 z-score.
“CCGATTAACATCAGGGGGTTTACTGATGTTAATCGGGTCTTGATTCGCTTGACGCTGCTG”: the binding signal in assay [1] is 7.86 z-score; in assay [2] it was 6.45 z-score; in assay [3] it was 7.4 z-score; in assay [4], 2.97 z-score; in assay [5] it was 9.74 z-score; in assay [6] it was 7.06 z-score. Moreover, the binding signal in assay [7] turned out to be 7.11 z-score.
“CCGATTAACATCAGATCTCCCCCTGATGTTAATCGGGTCTTGATTCGCTTGACGCTGCTG”: the binding signal was found to be 6.98 z-score in assay [1]; 5.31 z-score in assay [2]; 6.01 z-score in assay [3]; 8.07 z-score in assay [4]; 2.64 z-score in assay [5]; 4.88 z-score in assay [6]. The same sequence had a binding signal in assay [7] of 5.76 z-score.
“CCGATTAACATCAAAAACCCCCGTGATGTTAATCGGGTCTTGATTCGCTTGACGCTGCTG”: the binding signal was found to be 9.67 z-score in assay [1]; 8.8 z-score in assay [2]; 8.78 z-score in assay [3]; 4.41 z-score in assay [4]; 10.8 z-score in assay [5]; 8.35 z-score in assay [6]. For the same sequence, the binding signal in assay [7] amounted to 7.43 z-score.
With “CCGATTAACATCAGGGAATACCCTGATGTTAATCGGGTCTTGATTCGCTTGACGCTGCTG”, the binding signal in assay [1] came out at 8.89 z-score; in assay [2], 11.2 z-score; in assay [3] it was 8.44 z-score; in assay [4] it was 3.79 z-score; in assay [5] it was 9.63 z-score; in assay [6], 10.2 z-score. This sequence also came in with a binding signal in assay [7] of 6.01 z-score.
In the case of “CCGATTAACATCATAAACCCCCATGATGTTAATCGGGTCTTGATTCGCTTGACGCTGCTG”, the binding signal in assay [1] is 5.78 z-score; in assay [2] it was 4.95 z-score; in assay [3], 5.67 z-score; in assay [4], 2.59 z-score; in assay [5], 7.12 z-score; in assay [6] it was 4.77 z-score. This sequence also registered a binding signal in assay [7] of 6.3 z-score.
Turning to “CCGATTAACATCAAATAAGTCCCTGATGTTAATCGGGTCTTGATTCGCTTGACGCTGCTG”, the binding signal in assay [1] stood at 4.69 z-score; in assay [2], 6.71 z-score; in assay [3], 7 z-score; in assay [4] it was 1.42 z-score; in assay [5], 5.96 z-score; in assay [6], 6.24 z-score. In assay [7], this sequence gave a binding signal of 4.56 z-score.
For the sequence “CCGATTAACATCACAGTCCCCCCTGATGTTAATCGGGTCTTGATTCGCTTGACGCTGCTG”, the binding signal in assay [1] came to 5.98 z-score; in assay [2], 5.07 z-score; in assay [3], 5.18 z-score; in assay [4], 5.62 z-score; in assay [5] it was 4.6 z-score; in assay [6], 4.63 z-score. The sequence also gave a binding signal in assay [7] of 4.33 z-score.
